From paper doi:10.1101/2024.03.05.583629

Molecular target: pT7_6His-AlfaTag-ZIF268 (human, UniProt P18146 335-423)
Assay: PADIT-seq
Settings: dsDNA, one strand shown

Sequence	binding signal [log2FC]
CTCGAGGATATCAAGATCTGGCCTCGGCGCGTGAGCGGGAACCTCTAGCTAGCCGACTCACTATAGGGATAATCGCCCTGAGCAAAGACC	0.00935 ± 0.101
CTCGAGGATATCAAGATCTGGCCTCGGCGCGCTGGCGGGAACCTCTAGCTAGCCGACTCACTATAGGGATAATCGCCCTGAGCAAAGACC	0.0489 ± 0.154
CTCGAGGATATCAAGATCTGGCCTCGGCGCGTGGTCCGGAACCTCTAGCTAGCCGACTCACTATAGGGATAATCGCCCTGAGCAAAGACC	0.192 ± 0.0971
CTCGAGGATATCAAGATCTGGCCTCGGCTTGCCACGCGGAACCTCTAGCTAGCCGACTCACTATAGGGATAATCGCCCTGAGCAAAGACC	0.107 ± 0.166
CTCGAGGATATCAAGATCTGGCCTCGGCGCGAGGGCGGGAACCTCTAGCTAGCCGACTCACTATAGGGATAATCGCCCTGAGCAAAGACC	0.751 ± 0.109
CTCGAGGATATCAAGATCTGGCCTCGGCGATTGGGCGGGAACCTCTAGCTAGCCGACTCACTATAGGGATAATCGCCCTGAGCAAAGACC	0.0131 ± 0.0888
CTCGAGGATATCAAGATCTGGCCTCGGCGCGTGTGCGGGAACCTCTAGCTAGCCGACTCACTATAGGGATAATCGCCCTGAGCAAAGACC	0.312 ± 0.112
CTCGAGGATATCAAGATCTGGCCTCGGCCGCCCACCAGGAACCTCTAGCTAGCCGACTCACTATAGGGATAATCGCCCTGAGCAAAGACC	0.0728 ± 0.0981
CTCGAGGATATCAAGATCTGGCCTCGGCGCGGAGGCGGGAACCTCTAGCTAGCCGACTCACTATAGGGATAATCGCCCTGAGCAAAGACC	1.88 ± 0.11
CTCGAGGATATCAAGATCTGGCCTCGGCGCGTGGGAGGGAACCTCTAGCTAGCCGACTCACTATAGGGATAATCGCCCTGAGCAAAGACC	3.65 ± 0.0848
CTCGAGGATATCAAGATCTGGCCTCGGCGCGTGGATCGGAACCTCTAGCTAGCCGACTCACTATAGGGATAATCGCCCTGAGCAAAGACC	0.142 ± 0.102
CTCGAGGATATCAAGATCTGGCCTCGGCCGCCCACACGGAACCTCTAGCTAGCCGACTCACTATAGGGATAATCGCCCTGAGCAAAGACC	1.63 ± 0.0957
CTCGAGGATATCAAGATCTGGCCTCGGCGCGAAAGCGGGAACCTCTAGCTAGCCGACTCACTATAGGGATAATCGCCCTGAGCAAAGACC	0.0239 ± 0.114
CTCGAGGATATCAAGATCTGGCCTCGGCCGCTGCCGCGGAACCTCTAGCTAGCCGACTCACTATAGGGATAATCGCCCTGAGCAAAGACC	0.0482 ± 0.0994
CTCGAGGATATCAAGATCTGGCCTCGGCGCGCGGGCGGGAACCTCTAGCTAGCCGACTCACTATAGGGATAATCGCCCTGAGCAAAGACC	1.18 ± 0.1
CTCGAGGATATCAAGATCTGGCCTCGGCGCGTGGTGGGGAACCTCTAGCTAGCCGACTCACTATAGGGATAATCGCCCTGAGCAAAGACC	0.205 ± 0.103

Sequence	binding signal [log2FC]
CTCGAGGATATCAAGATCTGGCCTCGGCGCGCGTGCGGGAACCTCTAGCTAGCCGACTCACTATAGGGATAATCGCCCTGAGCAAAGACC	0.0362 ± 0.119
CTCGAGGATATCAAGATCTGGCCTCGGCCGCCCACAGGGAACCTCTAGCTAGCCGACTCACTATAGGGATAATCGCCCTGAGCAAAGACC	0.494 ± 0.158
CTCGAGGATATCAAGATCTGGCCTCGGCCGCATGCGCGGAACCTCTAGCTAGCCGACTCACTATAGGGATAATCGCCCTGAGCAAAGACC	0.0876 ± 0.0884
CTCGAGGATATCAAGATCTGGCCTCGGCCGCCTCCGCGGAACCTCTAGCTAGCCGACTCACTATAGGGATAATCGCCCTGAGCAAAGACC	0.383 ± 0.0978
CTCGAGGATATCAAGATCTGGCCTCGGCCGCCCACCGGGAACCTCTAGCTAGCCGACTCACTATAGGGATAATCGCCCTGAGCAAAGACC	0.114 ± 0.0972
CTCGAGGATATCAAGATCTGGCCTCGGCCACCCACGCGGAACCTCTAGCTAGCCGACTCACTATAGGGATAATCGCCCTGAGCAAAGACC	2.1 ± 0.135
CTCGAGGATATCAAGATCTGGCCTCGGCGCGGCGGCGGGAACCTCTAGCTAGCCGACTCACTATAGGGATAATCGCCCTGAGCAAAGACC	0.141 ± 0.11
CTCGAGGATATCAAGATCTGGCCTCGGCGCGTGGTTTGGAACCTCTAGCTAGCCGACTCACTATAGGGATAATCGCCCTGAGCAAAGACC	0.236 ± 0.101
CTCGAGGATATCAAGATCTGGCCTCGGCGCGTGGCGGGGAACCTCTAGCTAGCCGACTCACTATAGGGATAATCGCCCTGAGCAAAGACC	0.049 ± 0.11
CTCGAGGATATCAAGATCTGGCCTCGGCGCGTAGGCGGGAACCTCTAGCTAGCCGACTCACTATAGGGATAATCGCCCTGAGCAAAGACC	3.65 ± 0.0875
CTCGAGGATATCAAGATCTGGCCTCGGCGCGAGCGCGGGAACCTCTAGCTAGCCGACTCACTATAGGGATAATCGCCCTGAGCAAAGACC	0.0892 ± 0.102
CTCGAGGATATCAAGATCTGGCCTCGGCGTTTGGGCGGGAACCTCTAGCTAGCCGACTCACTATAGGGATAATCGCCCTGAGCAAAGACC	0.123 ± 0.0893
CTCGAGGATATCAAGATCTGGCCTCGGCCAGTGGGCGGGAACCTCTAGCTAGCCGACTCACTATAGGGATAATCGCCCTGAGCAAAGACC	1.87 ± 0.0948
CTCGAGGATATCAAGATCTGGCCTCGGCGACTGGGCGGGAACCTCTAGCTAGCCGACTCACTATAGGGATAATCGCCCTGAGCAAAGACC	0.0505 ± 0.0931
CTCGAGGATATCAAGATCTGGCCTCGGCGCGTGGCGCGGAACCTCTAGCTAGCCGACTCACTATAGGGATAATCGCCCTGAGCAAAGACC	0.0413 ± 0.108
